Giardia killer: Giardia lamblia killing. Giardia lamblia trophozoite viability. activity change, % at 7.66 µM, hits read low. AID 540267. hit rate 0.15% among 340,000; in the data active = activity change below about -80%; inconclusive = between about -30% and that limit;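 note: parasites exposed to compound for two days anaerobically before the ATP read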
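Each well holds 100 Giardia trophozoites and compound. After two days (48 hrs) at 37 deg C in anaerobic conditions, ATP is quantified by luminescence.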
B2AR arrestin: beta2AR (human) beta-arrestin recruitment activity; P07550; beta-arrestin recruitment to beta2AR, cell-based reporter; Potency, µM (series often up to 46.1 µM), usual class: activators; hit rate 0.02% among 330,000; AID 492947; active = well fitted activation curve with a large enough effect; inconclusive = small, poorly fitted or top-dose-only effect; note: nearly all actives have a fitted effect of over 65% in size
D3 ag: D3 dopamine receptor (human) agonism; AID 652048; max activation, %; hit rate 0.58% among 410,000; D3R DiscoveRx beta-arrestin cells, luminescence, 90 min; P35462; in the data active = max activation above about 30%
Target sequence (P35462 whole entry, looked up): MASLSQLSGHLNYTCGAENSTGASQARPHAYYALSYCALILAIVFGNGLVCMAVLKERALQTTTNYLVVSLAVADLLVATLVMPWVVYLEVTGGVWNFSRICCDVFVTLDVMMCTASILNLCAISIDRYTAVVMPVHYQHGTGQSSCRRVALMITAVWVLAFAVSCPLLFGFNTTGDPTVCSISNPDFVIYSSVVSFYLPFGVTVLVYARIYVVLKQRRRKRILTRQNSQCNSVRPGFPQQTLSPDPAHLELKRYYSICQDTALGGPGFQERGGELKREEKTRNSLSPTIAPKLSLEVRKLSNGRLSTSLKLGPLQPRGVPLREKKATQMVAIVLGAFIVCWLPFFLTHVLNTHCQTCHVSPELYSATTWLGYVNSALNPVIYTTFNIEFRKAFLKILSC
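Cells at 1500/well, incubated overnight, then treated with pinned compounds (dopamine as control) for 90 min at 37 degrees C. DiscoveRx reagent added for 30 - 60 minutes at room temperature; luminescence read.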
D3 antag: antagonists of human D3 dopamine receptor; P35462; D3R cells, DiscoveRx beta-arrestin luminescence, antagonist mode; active compounds read low; max response, negative = inhibition, %; hit rate 2.5% among 360,000; AID 652054; in the data active = max response below about -50%; inconclusive = no clear call, values can overlap the other calls
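Cells plated overnight at 1500 cells/well, then exposed to library compounds with dopamine controls for 90 minutes at 37 degrees C. DiscoveRx reagent added for 30–60 minutes at room temperature; luminescence read, quantitative HTS format.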
Numbers stand for hits; – = inactive; ? = inconclusive; · = no result shown; ! = not confirmed by another sample. Most compounds without a hit are left out; they make up all but 2.8% or so of the library.

SMILES	Giardia killer	B2AR arrestin	D3 ag	D3 antag
CCN(CC)C(=O)C1CCCN(c2ccc([N+](=O)[O-])cc2/C=N/NC(=O)c2ccccc2)C1 (stereo not drawn)	–	–	–	–
Cc1oc(-c2ccccc2Cl)nc1CS(=O)CC(=O)N1CCN(c2cccc(C(F)(F)F)c2)CC1 (stereo not drawn)	·	·	–	·
O=C(N/N=C/c1ccc(O)cc1O)c1ccncc1	–	–	41.6	–
Cc1cccc(C)c1-n1nnnc1C(c1cccs1)N1CCN(C/C=C/c2ccccc2)CC1 (stereo not drawn)	·	·	–	-84
Cc1ccc(-c2nc3ccc(C)cn3c2Cc2ccccc2C(F)(F)F)cc1	·	·	–	–
CC1CCCN(CCC(=O)Nc2ccccc2)C1 (stereo not drawn)	–	–	–	–
Cc1cccc(C)c1Nc1c(-c2ccc(Cl)s2)nc2ncccn12	·	·	–	·
CCOC(=O)Cc1nn(Cc2nc(-c3ccc(C#N)cc3)cs2)c(=O)c2ccccc12	–	–	31	–
COc1ccc(C(=O)Nc2ccc3c(c2)nc(CN2CCCC2)n3C)cc1	–	–	45	–
O=C(c1ccc2c(=O)n(Cc3ccco3)c(=S)[nH]c2c1)N1CCN(Cc2ccc3c(c2)OCO3)CC1	–	·	·	·
CC(C)(C)OC(=O)NCc1ccc(CNC(=O)c2[nH]cnc2C(=O)NCC(=O)OCc2ccccc2)cc1	–	–	43	–
COC(=O)Nc1ncc(CN2CCC(c3ccccc3)CC2)s1	–	–	–	-54.3
CCc1nnc(NC(=O)[C@@H]2CCCN2C(=O)c2cccs2)s1	–	·	·	·
CCCOC(=O)c1ccc(Cn2nnc3sc4c(c3c2=O)CCC(C)C4)cc1 (stereo not drawn)	·	·	–	·
CCOC(=O)c1c(C)[nH]c(C)c1S(=O)(=O)NCC1CCN(Cc2ccc(C)cc2)CC1	–	–	–	-54
CC(=O)c1cccc(S(=O)(=O)NCCc2csc3nc(-c4ccc(F)cc4)nn23)c1	·	·	–	·
CC(C)(C)c1nn(-c2ccccc2)c2[nH]c(=O)c(C=O)cc12	–	–	–	-101.2
CCCCNC(=O)c1cnn2c(C)c(Cc3c(F)cccc3Cl)c(C)nc12	·	·	–	·
Cc1nn(-c2ccccc2)c(N2CCCC2)c1/C=N/n1cnc2scc(-c3ccccc3)c2c1=O	–	–	–	-61.1
CCN1C(=O)[C@H]2[C@@H](c3ccc(-c4ccc(OC)cc4)c(OC)c3)N[C@@](C)(C(=O)OC)[C@H]2C1=O	–	–	–	–
CCOc1ccc(CCNC(=O)c2ccc(Cn3c(=O)c4cccn4c4cccnc43)cc2)cc1	·	·	–	·
CC(=O)NC(c1cccc([N+](=O)[O-])c1)c1c(OC(C)=O)ccc2ccccc12 (stereo not drawn)	–	·	–	-67.8
O=C(N/N=C/c1cc2c(cc1Br)OCO2)c1cc2ccccc2o1	–	–	–	-107
CN(C)CCNc1ccc(CO)c2oc3ccc(O)cc3c(=O)c12	–	·	–	–
Oc1ccc(C(O)CNCCCCCCNCC(O)c2ccc(O)c(O)c2)cc1O (stereo not drawn)	·	·	–	·
SMILES	Giardia killer	B2AR arrestin	D3 ag	D3 antag
COc1ccc2sc(-c3ccc(N(C)C)cc3)c(C#CCCO)c2c1	–	–	32	–
c1ccc2c(c1)nc1n2CCN1CCNC1CCCCC1	–	–	–	–
O=[N+]([O-])c1ccc(/C=N/n2c(CO)nc3ccccc32)s1	-106.1	–	–	–
CCc1ccccc1S(=O)(=O)Cc1ccc(C(=O)NCCc2ccc(Cl)cc2)o1	·	·	–	·
CC(C)[C@H]1CN=C2N(C[C@H](C)NC(=O)CCC3CCCCC3)[C@H](Cc3ccc(O)cc3)CN21	–	–	–	-94
O=C(Cn1c(C(=O)NCCCN2CCOCC2)cc2sccc21)c1ccccc1	–	·	–	?
COCCCNC(=O)CC(NS(=O)(=O)c1ccc(Cl)cc1)c1ccco1 (stereo not drawn)	–	–	–	–
COc1ccc(-c2nn3c(-c4cc(C)[nH]n4)nnc3s2)cc1	–	·	·	·
COc1cc([C@@H]2c3cc4c(cc3C(O[C@@H]3O[C@@H]5COC(c6cccs6)O[C@H]5[C@H](O)[C@H]3O)C3COC(=O)[C@@H]32)OCO4)cc(OC)c1O (stereo partly drawn)	·	·	–	·
CCCCC(=O)Nc1ncc([N+](=O)[O-])s1	-90	–	–	–
COc1ccc(OC)c(-c2cc(C(=O)Nc3c(C)nn(Cc4ccc(Cl)cc4)c3C)no2)c1	–	–	41.0	–
Cc1ccc(N=C2c3ccccc3C(=O)C2[N+](=O)[O-])cc1C (stereo not drawn)	–	–	–	-58
O=C1C[C@H](c2ccc(-c3ccccc3)cc2)N1S(=O)(=O)c1ccccc1[N+](=O)[O-]	–	·	·	·
O=C(Nc1ccc(Cl)cc1)C1CCC(CNS(=O)(=O)c2ccc(Br)s2)CC1 (stereo not drawn)	·	·	–	·
COc1ccc(Cl)cc1NC(=O)CN(c1cc(C)cc(C)c1)S(=O)(=O)c1c(C)n[nH]c1C	·	·	–	·
O=C(CNC(=O)c1ccco1)OCC(=O)c1ccc([N+](=O)[O-])cc1	–	–	32	–
CCC(C(=O)Nc1cccc(C#N)c1)n1nc(-c2ccccc2)ccc1=O (stereo not drawn)	·	·	–	·
CCOC(=O)c1ccc2c(c1)N(CC(=O)Nc1ccc(C)cc1C)C(=O)c1ccccc1S2	·	·	–	·
Cn1nc(C(=O)NCc2cccc(Cl)c2)c2c1-c1ccccc1SC2	·	·	–	·
O=S1(=O)CCOC[C@H](c2ccccc2)N1Cc1ccccc1	–	–	–	–
Cc1cccc(NC(=S)NCC(c2ccccc2)N(C)C)c1 (stereo not drawn)	–	–	–	?
CC(CC(=O)Nc1ccc2c(c1)c(=O)n(C)n2-c1ccccc1F)c1ccccc1 (stereo not drawn)	·	·	–	-90
Oc1c(Cl)cc(Cl)cc1/C=N/NC(=S)NC1CC2C=CC1C2 (stereo not drawn)	–	–	–	-85
Cc1ccc(-c2nc(-c3ccccn3)no2)cc1	-90.3	–	–	–
O=C(CCNS(=O)(=O)c1ccc(Br)s1)NC1CCCC1	–	–	–	-103
SMILES	Giardia killer	B2AR arrestin	D3 ag	D3 antag
CC(C)c1noc(-c2ccccc2OCC(=O)Nc2cccc([N+](=O)[O-])c2)n1	·	·	–	·
Cc1ccc(OCC(=O)Nc2ccc3c(c2)nc(CCN2CCCC2)n3C)cc1	·	·	–	–
COc1ccc2[nH]c3c(c2c1)CCN1C(=O)C(CC(=O)NCCC2=CCCCC2)C[C@H](C(=O)N2CCCCC2)[C@@]31CCc1ccccc1 (stereo partly drawn)	–	–	–	–
CN(C)c1ccc(NC(=O)C2(c3cccs3)CCOCC2)cc1	·	·	–	·
CC(C)CN1CCC(=O)N([C@H](CSc2ccc(Br)cc2)Cc2ccccc2)CC1	–	–	–	-67
N#Cc1c(-c2ccccc2)cc(-c2cccs2)nc1SCC(=O)O	–	–	–	-55.2
N#CC1=C(SCC(=O)Nc2cccc3cccnc23)NC(=O)C(C#N)C12CCCCC2 (stereo not drawn)	–	–	38.7	–
CCNC(=O)C1(C)CCCN(Cc2ccc(-c3ccccc3)o2)C1 (stereo not drawn)	·	·	–	?
CC(C)NC(=O)Cn1nc(C(F)(F)F)c2c1CCC2	–	–	–	–
CCCCOC(=O)CSc1nnc(-c2ccc(Cl)cc2Cl)o1	–	–	–	-51.8
Cc1ccc(Nc2c(-c3ccccn3)nc3ccc(C)cn23)cc1	–	–	–	-78
CCOC(=O)c1c(-c2ccccc2)c2cc(OC)ccc2n1CCCN(C)C	–	–	–	-72
O=c1c2cccnc2[nH]c(=S)n1CCCN1CCN(c2ccc(F)cc2)CC1	–	–	–	-65
